Reference: a collection of fitness landscapes (doi:10.1016/j.celrep.2020.107928)
Over roughly 81,000 sequences, “one-hybrid fitness for binding parS DNA” has its median near -0.17; the highest 2% begin near 0.51. Only a selection was taken, and the highest values are over-represented in it overall.

B1: Caulobacter ParB omega fusion; a variant is named by its letters at X, in order, B8GW30 (parent)
chain: MESVVVGEPGMSEGRRGLGRGLSALLGEVDAAPAQAPGEQLGGSREAPIEILQRNPDQPRRTFREEDLEDLSNSIREKGVLQPILVRPSPDTAGEYQIVAGERAWRAAQRAGLKTVPIMVRELDDLAVLEIGIIENVQRADLNVLEEALSYKVLMEKFERTQENIAQTIGKSXSHVANXMRLLXLPDEVQSYLVSGELTAXHARAIAAAADPVALAKQIIEGGLSVRETEALARKAPNLSAGKSKGGRPPRVKDTDTQALESDLSSVLGLDVSIDHRGSTGTLTITYATLEQLDDLCNRLTRGI

Variants of: B1
Test: one-hybrid fitness for binding parS DNA (scaled: cognate 1, non-cognate 0); higher = stronger binding
Conditions: with parS DNA site
Outline: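 Bacterial one-hybrid selection in E. coli USO rpoZ- hisB- pyrF- with a HIS3 reporter carrying the site 19 bp from the promoter, screening Caulobacter ParB libraries with four specificity codons randomised (NNS). Cells grew 48 hours at 37°C on M9-minus-histidine plus 0.1 mM IPTG and 5 mM 3-AT. Plasmids before and after selection were Illumina-sequenced, three replicate libraries pooled, and variants under 10 reads dropped. Fitness is the log change in variant-to-wild-type read ratio, rescaled to cognate 1, non-cognate 0.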

one-hybrid fitness for binding parS DNA, 0.228:
RNQM

one-hybrid fitness for binding parS DNA, 0.699:
RRQA

one-hybrid fitness for binding parS DNA, 0.71:
RRIC

one-hybrid fitness for binding parS DNA, 0.215:
RRPM

one-hybrid fitness for binding parS DNA, 0.832:
RSRT

one-hybrid fitness for binding parS DNA, 0.799:
RHFC

one-hybrid fitness for binding parS DNA, 0.749:
RRGA

one-hybrid fitness for binding parS DNA, 0.332:
RRIY

one-hybrid fitness for binding parS DNA, 0.611:
RMVA

one-hybrid fitness for binding parS DNA, 0.691:
RWFS

one-hybrid fitness for binding parS DNA, 0.851:
RRDA

one-hybrid fitness for binding parS DNA, 0.683:
RNLT

one-hybrid fitness for binding parS DNA, 0.232:
RSRH

one-hybrid fitness for binding parS DNA, 0.933:
RHAC

one-hybrid fitness for binding parS DNA, 0.74:
RNQT

one-hybrid fitness for binding parS DNA, 0.911:
RSNT

one-hybrid fitness for binding parS DNA, 0.846:
RSYT

one-hybrid fitness for binding parS DNA, 0.815:
RRLA

one-hybrid fitness for binding parS DNA, 0.761:
RRCA

one-hybrid fitness for binding parS DNA, 0.26:
RWAN

one-hybrid fitness for binding parS DNA, 0.592:
RAAA

one-hybrid fitness for binding parS DNA, 0.879:
RCNT

one-hybrid fitness for binding parS DNA, ≤ 0.2:
YEDL
KWKD
VTLP
HAAI
PKVP
RNLP
RNQR
RNLH
RNHD
RNGR
QRGN
GVHD
VTSQ
MGWS
QCRG
QHQC
LAPW
HMRI
VDML
HQSC
DSFI
LCFF
ETSR
RNCQ
RNCM
QRCF
DGSS
YRDA
AKTQ
RRIQ
SLCD
HGNW
EVCS
LNAY
AANM
ILWI
ALYC
DAAA
NAAA
NQKR
LMTS
GGWG
HSNS
QTKP
RHFK
RHFR
RHAF
RHAR
QLSE
TNGD
DMVA
EGMC
HPGG
CLLW
RSDM
RPYT
REDT
RDDT
RPDT
RSNP
REYT
SYNF
QNNL
QNNR
VNTR
TLTC
VASF
ARLY
RENT
RPRT
RSRP
RDYT
RPNT
SLNY
EHPE
LPKC
QHRW
TTHM
QPTM
YDPM
GMKG
RWFY
RWAD
RWFN
GDED
SDVG
NRHA
NRSA
DRSA
DRHA
NRQA
DRQA
NRGA
GDYT
HYRC
YDLT
IYQL
WAPR
MWAV
ANEG
LPHA
SKVC
PETH
DRLA
DRNA
NRNA
DRCA
NRLA
NRCA
QLGG
IAPM
RPYR

one-hybrid fitness for binding parS DNA, 0.216:
RERT

one-hybrid fitness for binding parS DNA, 0.696:
RNGT
RSDT

one-hybrid fitness for binding parS DNA, 0.813:
RCDT

one-hybrid fitness for binding parS DNA, 0.624:
RAFA

one-hybrid fitness for binding parS DNA, 0.693:
RRSA
RRHA

one-hybrid fitness for binding parS DNA, 0.445:
RSNN

one-hybrid fitness for binding parS DNA, 0.818:
RCRT

one-hybrid fitness for binding parS DNA, 0.627:
RRNA

one-hybrid fitness for binding parS DNA, 0.796:
RRPC

one-hybrid fitness for binding parS DNA, 0.723:
RNHT

one-hybrid fitness for binding parS DNA, 0.306:
RNGY

one-hybrid fitness for binding parS DNA, 0.735:
RMKA

one-hybrid fitness for binding parS DNA, 0.612:
RNCT

one-hybrid fitness for binding parS DNA, 0.285:
RGGA

one-hybrid fitness for binding parS DNA, 0.963:
RCYT

one-hybrid fitness for binding parS DNA, 0.346:
RNHN

one-hybrid fitness for binding parS DNA, 0.876:
RWAS
